{
  "source": "PubChem BioAssay (Tox21)",
  "note": "“And” between values parts separate entries of the source, which are not always exact repeats. Equal entries are not always repeated. Inconclusive results are not listed. The source made the active and inactive calls. Calls follow the shape of the dose curve; as a rule, active = well fitted cell-killing curve with a large enough effect in the repeat runs; inconclusive = weak or mixed curves, or effect the other way; inactive = flat fitted curve, though single readings scatter. % is scaled to controls: 0 for no effect and ±100 for the full control effect; potency is read from the fitted curve at half-maximal effect.",
  "data": [
    {"experiment": "cAMP Responsive Elements (CRE) small molecule agonists, cell-based qHTS assay: qHTS cell viability counter screen (AID 2060914);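 also: viability read after 3 h of compound exposure; nearly all actives have a fitted effect of over 50% in size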", "conditions": "CRE-bla HEK293T viability, CellTiter-Glo luminescence, 5 h; series mostly up to 92.4 µM; activity change, negative = cytotoxicity: at the top concentration", "excerpt": "National Center for Advancing Translational Sciences [NCATS]\nDivision of Preclinical Innovation [DPI]\nU.S. Environmental Protection Agency [EPA]\nNational Institutes of Environmental Health Sciences [NIEHS]\nNational Toxicology Program [NTP]\nU.S. Food and Drug Administration [FDA]\nCREB (cyclic-AMP Responsive Element Binding Protein) is a cellular transcription factor. It binds to certain DNA sequences called cAMP Responsive Elements (CRE) and regulates the transcription of the genes. […] This cell line can be used to find agonists/antagonists of the cyclic AMP signaling pathway. The activation of the report gene under culture conditions can be detected by fluorescence intensity. This cell line has been used to screen the Tox21 10K compound library to identify agonists that induce oxidative stress. The cytotoxicity of the Tox21 compound library against the CRE-bla cell line was tested in parallel by measuring the cell viability using CellTiter-Glo assay (Promega, Madison, WI) in the same wells.\nTox21 Assay Protocol Summary:\nCRE-bla Hek 293T cells were suspended in assay medium (DMEM containing 10% dialyzed FBS, 0.1 mM NEAA, 1 mM sodium pyruvate and 25 mM HEPES) and dispensed at 2,000 cells/5 uL /well into 1536-well black wall/clear bottom plates using a Multidrop Combi (ThermoFisher Scientific, Waltham, MA) dispenser. After the assay plates were incubated at 37 C/5% CO2 for 18 hrs, 23 nL of compounds dissolved in DMSO, positive controls or DMSO only was transferred to the assay plate by a pintool workstation (Kalypsys, San Diego, CA). After the plates were incubated at 37 C/5% CO2 for 3 hrs, 1 uL of LiveBLAzer B/G FRET substrate (Invitrogen, Carlsbad, CA) was added to each well using Bioraptr Flying Reagent Dispenser (FRD, Aurora Discovery, San Diego, CA). The plates were incubated at room temperature for 2 h, then fluorescence intensities were measured using an Envision plate reader (PerkinElmer, Shelton, CT) at Excitation 405nm, Emission 460nm and 530nm. The % activity was determined from the ratio of 460nm/530nm. For cell viability readout that measures cytotoxicity, 4 uL /well of CellTiter-Glo reagent was added into the assay plates using Bioraptr FRD. After 30 min incubation at room temperature, the luminescence intensity in the assay plates was measured using a ViewLux (PerkinElmer, Shelton, CT) plate reader.", "values": [
      {"smiles": "COC(=O)c1ccccc1S(=O)(=O)NC(=O)Nc1nc(C)nc(OC)n1", "activity change, negative = cytotoxicity": "-13.1% (inactive)"},
      {"smiles": "CCCCCCC(=O)CCCCCC/C=C/C[C@@H](O)[C@H](O)[C@@](N)(CO)C(=O)O", "activity change, negative = cytotoxicity": "-1.02% [at 18.9 µM] (inactive)"},
      {"smiles": "CC1C(=O)C[C@]2(C(C)C)C[C@H]12", "note": "(stereo not given in full)", "activity change, negative = cytotoxicity": "-1.17% (inactive)"},
      {"smiles": "O=C1CC[C@@]2(O)[C@H]3Cc4ccc(O)c5c4[C@@]2(CCN3CC2CC2)[C@H]1O5", "activity change, negative = cytotoxicity": "-19.9% [at 42.5 µM] (inactive)"},
      {"smiles": "Oc1c(Cl)c(Cl)c(Cl)c(Cl)c1Cl", "Potency": "inactive"},
      {"smiles": "O=NN1CCCCC1", "activity change, negative = cytotoxicity": "-13.5% (inactive)"},
      {"smiles": "CC1(C)[C@H](C(=O)O[C@H](C#N)c2cccc(Oc3ccccc3)c2)[C@@H]1/C=C(\\Cl)C(F)(F)F", "activity change, negative = cytotoxicity": "-0.934% (inactive)"},
      {"smiles": "CCCCCCCCCBr", "activity change, negative = cytotoxicity": "-0.0983% (inactive)"},
      {"smiles": "CC(C)(C)c1ccc(OP(=O)(Oc2ccccc2)Oc2ccccc2)cc1", "activity change, negative = cytotoxicity": "0.0159% (inactive)"},
      {"smiles": "NCCc1ccc(O)cc1", "Potency": "inactive"},
      {"smiles": "c1nc[nH]n1", "Potency": "inactive"},
      {"smiles": "CC(=O)OCC1=C(C(=O)O)N2C(=O)[C@@H](N)[C@H]2SC1", "activity change, negative = cytotoxicity": "1.16% [at 18.9 µM] (inactive)"},
      {"smiles": "Nc1ccc(-c2ccc(N)c(N)c2)cc1N", "Potency": "inactive"},
      {"smiles": "N#CN=C1SCCN1Cc1ccc(Cl)nc1", "activity change, negative = cytotoxicity": "0.965% (inactive)"},
      {"smiles": "COC(=O)c1ccc(CBr)cc1", "activity change, negative = cytotoxicity": "7.66% (inactive)"},
      {"smiles": "CC(C)(C)c1ccccc1O", "Potency": "inactive"},
      {"smiles": "CCCCCCCC[N+](C)(CCCCCCCC)CCCCCCCC", "Potency": "19.3 µM (active) and 30.6 µM (active)"},
      {"smiles": "CC(C)OC(=O)Nc1ccccc1", "Potency": "inactive"},
      {"smiles": "CN1CCC(N(Cc2ccccc2)c2ccccc2)CC1", "activity change, negative = cytotoxicity": "4.04% [at 42.5 µM] (inactive)"},
      {"smiles": "Nc1c(Oc2ccccc2)cc(O)c2c1C(=O)c1ccccc1C2=O", "activity change, negative = cytotoxicity": "11% [at 42.5 µM] (inactive)"},
      {"smiles": "CC[N+](CC)(CC)CC", "Potency": "inactive"},
      {"smiles": "CC(Oc1cc(Cl)c(Cl)cc1Cl)C(=O)O", "note": "(stereo not given)", "activity change, negative = cytotoxicity": "0.729% (inactive)"},
      {"smiles": "CC12CC1(C)C(=O)N(c1cc(Cl)cc(Cl)c1)C2=O", "note": "(stereo not given)", "activity change, negative = cytotoxicity": "3.26% (inactive)"},
      {"smiles": "C=C(C)C(=O)OCC1CO1", "note": "(stereo not given)", "Potency": "inactive"},
      {"smiles": "CC(C)c1c(CN(C)C(C)Cc2ccccc2)n(C)n(-c2ccccc2)c1=O", "note": "(stereo not given)", "activity change, negative = cytotoxicity": "0.555% [at 42.5 µM] (inactive)"},
      {"smiles": "CCCCCC[n+]1ccccc1", "Potency": "inactive"},
      {"smiles": "O=c1[nH]c2ccccc2n1C1CCNCC1", "Potency": "266 nM (active)"},
      {"smiles": "CCCCCCCCCCCCCCC(Br)C(=O)O", "note": "(stereo not given)", "activity change, negative = cytotoxicity": "2.61% (inactive)"},
      {"smiles": "COP(=S)(NC(C)C)Oc1ccc(C)cc1[N+](=O)[O-]", "note": "(stereo not given)", "activity change, negative = cytotoxicity": "-12.4% (inactive)"},
      {"smiles": "O=[N+]([O-])CCO", "activity change, negative = cytotoxicity": "-11.9% (inactive)"},
      {"smiles": "CCOP(=S)(OCC)SCCl", "activity change, negative = cytotoxicity": "15.4% (inactive)"},
      {"smiles": "CN1C(=O)CN=C(c2ccccc2)c2cc(Cl)ccc21", "Potency": "inactive"},
      {"smiles": "CCCSC(=O)N(CCC)CCC", "activity change, negative = cytotoxicity": "0.708% (inactive)"},
      {"smiles": "C1CCNCC1", "activity change, negative = cytotoxicity": "-5.38% (inactive)"},
      {"smiles": "COP(N)(=S)OC", "activity change, negative = cytotoxicity": "3.37% (inactive)"},
      {"smiles": "CCCCC1C(=O)NC(=O)N(C2CCCCC2)C1=O", "note": "(stereo not given)", "activity change, negative = cytotoxicity": "-12.8% [at 42.5 µM] (inactive)"},
      {"smiles": "O=c1[nH]oc2c1CCNC2", "activity change, negative = cytotoxicity": "5.26% [at 42.5 µM] (inactive)"},
      {"smiles": "CCN(C(C)=O)c1cccc(-c2ccnc3c(C#N)cnn23)c1", "activity change, negative = cytotoxicity": "-10.1% [at 42.5 µM] (inactive)"},
      {"smiles": "Nc1ccccc1C(=O)OCCc1ccccc1", "Potency": "inactive"},
      {"smiles": "CCC1(CCC(C)C)C(=O)NC(=O)NC1=O", "activity change, negative = cytotoxicity": "-8.22% (inactive)"}
    ]}
  ]
}
